Experiment [1] can be described thus: Quantitative High-Throughput drug screen in 47 multiple myeloma cell lines against the NCATS MIPE library collection: FR4_PLB cell viability assay (AID 1918924; note: nearly all actives have a fitted effect of over 35% in size; note: potency is the fitted concentration of half-maximal effect). A digest of the protocol:
(§1)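 Relative luminescence from CellTiter-Glo served as the viability signal, referenced to DMSO-treated (100%) and cell-free medium (0%) controls. Treatment lasted 48 hours at 37C with 500 cells per well.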

Experiment [2] in a line: Quantitative High-Throughput drug screen in 47 multiple myeloma cell lines against the NCATS MIPE library collection: Delta47_JCRB cell viability assay (AID 1918925; note: nearly all actives have a fitted effect of over 45% in size; note: potency is the fitted concentration of half-maximal effect). The method in brief: (§2)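 We plated 500 myeloma cells per well, pinned in MIPE 4.0 compounds, and incubated for 48 hours at 37C. ATP was then quantified with CellTiter-Glo, with DMSO and media-only wells defining 100% and 0%.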

Experiment [3] is described as follows: Quantitative High-Throughput drug screen in 47 multiple myeloma cell lines against the NCATS MIPE library collection: EJM_DSMZ cell viability assay (AID 1918926; note: nearly all actives have a fitted effect of over 30% in size; note: potency is the fitted concentration of half-maximal effect). A digest of the protocol:
as §2

Experiment [4] can be described thus: Quantitative High-Throughput drug screen in 47 multiple myeloma cell lines against the NCATS MIPE library collection: AMO1_DSMZ cell viability assay (AID 1918927; note: nearly all actives have a fitted effect of over 30% in size; note: potency is the fitted concentration of half-maximal effect). A digest of the protocol:
as §2

The nature of experiment [5]: Quantitative High-Throughput drug screen in 47 multiple myeloma cell lines against the NCATS MIPE library collection: ARP1_JJKsccF8 cell viability assay (AID 1918928; note: nearly all actives have a fitted effect of over 40% in size; note: potency is the fitted concentration of half-maximal effect). The method in brief: (§3)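 CellTiter-Glo luminescence after 48 h exposure gives viability, scaled between DMSO-only (100%) and media-only (0%) controls. Library compounds are pinned onto 500 myeloma cells per well, incubated at 37C with 5% CO2.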

Experiment [6] in a line: Quantitative High-Throughput drug screen in 47 multiple myeloma cell lines against the NCATS MIPE library collection: ARD_JJKsccE7 cell viability assay (AID 1918929; note: potency is the fitted concentration of half-maximal effect). The method in brief: as §2
A short description of experiment [7]: Quantitative High-Throughput drug screen in 47 multiple myeloma cell lines against the NCATS MIPE library collection: Karpas620_DSMZ cell viability assay (AID 1918959). Note: nearly all actives have a fitted effect of over 30% in size. Note: potency is the fitted concentration of half-maximal effect. The method in brief: as §1
The nature of experiment [8]: Quantitative High-Throughput drug screen in 47 multiple myeloma cell lines against the NCATS MIPE library collection: KMM1_JCRB cell viability assay (AID 1918960). Note: nearly all actives have a fitted effect of over 30% in size. Note: potency is the fitted concentration of half-maximal effect. A digest of the protocol:
as §3

The nature of experiment [9]: Quantitative High-Throughput drug screen in 47 multiple myeloma cell lines against the NCATS MIPE library collection: JIM3_ECACC cell viability assay (AID 1918963; note: nearly all actives have a fitted effect of over 35% in size; note: potency is the fitted concentration of half-maximal effect). A digest of the protocol:
as §1

The nature of experiment [10]: Quantitative High-Throughput drug screen in 47 multiple myeloma cell lines against the NCATS MIPE library collection: H1112_PLB cell viability assay (AID 1918967; note: nearly all actives have a fitted effect of over 30% in size; note: potency is the fitted concentration of half-maximal effect). The method in brief:
as §2

The nature of experiment [11]: Quantitative High-Throughput drug screen in 47 multiple myeloma cell lines against the NCATS MIPE library collection: Karpas25_ECACC cell viability assay (AID 1918968; note: nearly all actives have a fitted effect of over 35% in size; note: potency is the fitted concentration of half-maximal effect). A digest of the protocol:
as §2

The nature of experiment [12]: Quantitative High-Throughput drug screen in 47 multiple myeloma cell lines against the NCATS MIPE library collection: INA6_PLB cell viability assay (AID 1918965; note: nearly all actives have a fitted effect of over 55% in size; note: potency is the fitted concentration of half-maximal effect). A digest of the protocol:
as §1

The nature of experiment [13]: Quantitative High-Throughput drug screen in 47 multiple myeloma cell lines against the NCATS MIPE library collection: KMS27_JCRB cell viability assay (AID 1918970). Note: nearly all actives have a fitted effect of over 30% in size. Note: potency is the fitted concentration of half-maximal effect. The method in brief: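 Myeloma cells (500 per well) were exposed to MIPE 4.0 compounds for 48 h at 37 °C, 5% CO2; viability was read as ATP luminescence with CellTiter-Glo, normalized to DMSO-only (100%) and media-only (0%) wells.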

The test system of experiment [14] is Nanoluciferase (engineered Oplophorus gracilirostris luciferase). The experiment can be described thus: Primary Nanoluciferase (NLuc) qHTS assay for identification of artifact compounds. (AID 1845222).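 Note: NLuc secreted into diluted conditioned medium of S16 cells; 0% = DMSO and -100% = no enzyme.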 A digest of the protocol: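 Using secreted nanoluciferase in S16 culture medium (0.22 um filtered, 1:55 dilution), compounds were preincubated 15 min at RT. Signal was generated with Nano-Glo reagent (1:100) over 5 min.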
In general terms: qHTS replaces the single test concentration by a dilution series.

The nature of experiment [15]: Quantitative High-Throughput drug screen in 47 multiple myeloma cell lines against the NCATS MIPE library collection: JIM1_ECACC cell viability assay (AID 1918964; note: potency is the fitted concentration of half-maximal effect). A digest of the protocol: as §2
Experiment [16] is described as follows: Quantitative High-Throughput drug screen in 47 multiple myeloma cell lines against the NCATS MIPE library collection: Karpas417_ECACC cell viability assay (AID 1918961). Particulars: Karpas417 myeloma viability, CellTiter-Glo ATP luminescence, 48 h; viability (% of DMSO): at 45.8 µM (top of the series). A digest of the protocol:
as §1
(ATP-based viability assays read luminescence as a measure of living cells.)

The nature of experiment [17]: Primary redox qHTS assay for identification of artifact compounds. (AID 1845223). A digest of the protocol:
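Redox-cycling detection via DTT (250 uM final) oxidation coupled to Amplex Red (25 uM)/HRP (250 mU/mL) in HBSS. 15 min preincubation plus 30 min after DTT, room temperature. Ex/Em 525/598 nm; 4-parameter Hill fit against DMSO and 10 uM DA3003.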

Experiment [18] is described as follows: Quantitative High-Throughput drug screen in 47 multiple myeloma cell lines against the NCATS MIPE library collection: KHM11_PLB cell viability assay (AID 1918962). Note: nearly all actives have a fitted effect of over 35% in size. Note: potency is the fitted concentration of half-maximal effect. The method in brief:
as §1

The nature of experiment [19]: Quantitative High-Throughput drug screen in 47 multiple myeloma cell lines against the NCATS MIPE library collection: JJN3_DSMZ cell viability assay (AID 1918966; note: potency is the fitted concentration of half-maximal effect; nearly all actives have a fitted effect of over 50% in size). The method in brief: as §2

Inconclusive results are not listed. Calls of active or inactive are those of the source. Calls come from the whole dose curve; as a rule, active = well fitted curve in the direction sought with a large enough effect; inconclusive = small, poorly fitted or top-dose-only effect, or another doubt; inactive = no such curve, though single readings can be large; an effect the other way counts as inactive or inconclusive.

For the compound `CC(C)C(C)C=CC(C)C1CCC2C3=CC=C4CC(O)CCC4(C)C3CCC21C` (centres undefined), the Potency entry in experiment [1], in experiment [2], in experiment [3], in experiment [4], in [5] and in experiment [6] was “inactive” throughout. Further, the Potency result in experiment [8], in experiment [9], in experiment [10] and in experiment [11] was “inactive” each time. In [7], the Potency was 18.7 µM (active).

In the case of `O=C(Nc1cc(Cl)cc2c1[nH]c1cnccc12)c1cccnc1`, the Potency was 1.87 µM (active) in [1]; 4.18 µM (active) in experiment [2]; 10.5 µM (active) in experiment [3]; 13.2 µM (active) in [5]; 6.62 µM (active) in experiment [8]; 16.6 µM (active) in experiment [12]. The results for the Potency in experiment [10] and in experiment [11] were 1.48 µM (active) and 5.9 µM (active), respectively. Also, the Potency result in experiment [4], in experiment [6], in [7], in [9] and in [13] was “inactive” each time.

Regarding `COc1cc(N2CCC(N3CCN(C)CC3)CC2)ccc1Nc1ncnc(Nc2ccccc2S(=O)(=O)C(C)C)n1`, the Potency result in [14], in experiment [6] and in experiment [15] was “inactive” throughout. For the same compound, the Potency in [9] was 5.26 µM (active).

On to `CCOC(=O)O[C@]1(C(=O)OCCl)CC[C@@H]2[C@H]3CCC4=CC(=O)C=C[C@]4(C)[C@@H]3[C@@H](O)C[C@@]21C`, for which the Potency result in experiment [1], in experiment [2], in [3], in [4], in experiment [7] and in experiment [9] was “inactive” throughout. Moreover, the Potency result in experiment [12], in experiment [10] and in experiment [13] was “inactive” each time. For the same compound, the Potency in experiment [5] is 0.0372 µM (active); in experiment [11], 0.526 µM (active). For the same compound, the viability (% of DMSO) in experiment [16] is 78.2% (active).

Regarding `O=C(O)CCc1nc(-c2ccccc2)c(-c2ccccc2)o1`, in [17], the compound was classed as inactive.

`c1ccc2c(Cc3c[nH]c4ccccc34)c[nH]c2c1`: the Potency in [1] was 20.9 µM (active); in experiment [2], 0.935 µM (active); in experiment [3], 1.48 µM (active); in experiment [4], 8.33 µM (active); in experiment [5], 20.9 µM (active); in [7] it was 9.35 µM (active). In addition, the Potency was 4.18 µM (active) in experiment [18]; 3.32 µM (active) in experiment [12]; 26.4 µM (active) in experiment [19]; 1.05 µM (active) in experiment [10]; 1.05 µM (active) in experiment [11]; 7.43 µM (active) in experiment [13]. In addition, the Potency result in [6] is “inactive”.

For the compound `CC(C)(C(=O)NCC(F)(F)C(F)(F)F)C(=O)N[C@@H]1C(=O)Nc2ccccc2-c2ccccc21`, the Potency entry in experiment [1], in experiment [3] and in experiment [5] was “inactive” each time. The Potency was 20.9 µM (active) in experiment [2]; 18.7 µM (active) in experiment [4]; 18.7 µM (active) in experiment [8]; 18.7 µM (active) in experiment [12]; 16.6 µM (active) in experiment [10]; 1.32 µM (active) in experiment [13].

For the compound `COC[C@@H](c1ccc(C(F)(F)F)cc1)N1CCN(C2(C)CCN(C(=O)c3c(C)ncnc3C)CC2)C[C@H]1C`, the Potency result in experiment [1], in experiment [3], in [5], in experiment [18] and in experiment [13] was “inactive” throughout. Besides, the Potency in experiment [2] is 23.5 µM (active); in experiment [4], 16.6 µM (active); in [12], 26.4 µM (active); in [10], 13.2 µM (active); in experiment [11], 8.33 µM (active).

On to `CC[C@@]1(O)C[C@H](O[C@H]2C[C@H](N(C)C)[C@H](O[C@H]3C[C@H](O)[C@H](O[C@H]4CCC(=O)[C@H](C)O4)[C@H](C)O3)[C@H](C)O2)c2c(cc3c(c2O)C(=O)c2c(O)cccc2C3=O)[C@@H]1C(=O)OC`, for which the Potency in experiment [1] was 0.332 µM (active); in [2], 0.0662 µM (active); in [3] it was 0.469 µM (active); in experiment [4], 0.833 µM (active); in experiment [5], 1.05 µM (active); in experiment [6] it was 5.26 µM (active). Further, the Potency in [8] was 5.9 µM (active); in [18], 0.132 µM (active); in [19], 0.296 µM (active); in experiment [10], 0.833 µM (active); in experiment [11], 0.372 µM (active). Further, in experiment [13], the Potency entry is “inactive”.

Take `COc1ccc2cccc(CCNC(C)=O)c2c1`: the Potency result in [1], in experiment [2], in experiment [3], in [4], in [5] and in experiment [8] was “inactive” each time. Moreover, the Potency result in experiment [18], in [9], in experiment [10], in experiment [11] and in experiment [13] was “inactive” in each case.

Consider `CC1(C)S[C@H]2[C@H](NC(=O)[C@@H](N)c3ccc(O)cc3)C(=O)N2[C@@H]1C(=O)O`, for which the Potency result in [1], in experiment [2], in experiment [3], in experiment [9] and in experiment [10] was “inactive” in each case. Besides, the Potency in experiment [4] is 2.35 µM (active); in [5], 20.9 µM (active); in [6], 4.69 µM (active); in experiment [8], 2.09 µM (active); in experiment [15] it was 7.43 µM (active); in experiment [11], 4.69 µM (active). Besides, the Potency in [13] is 0.935 µM (active).

Consider `CC=CC(=O)N(CC)c1ccccc1C`, for which the Potency result in experiment [1], in experiment [2], in experiment [3], in [4], in [6] and in experiment [8] was “inactive” throughout. The Potency result in experiment [18], in experiment [15], in [12], in [10], in [11] and in [13] was “inactive” each time. Also, in experiment [5], the Potency was 5.26 µM (active).

On to `O=c1cc(CN2CCOCC2)occ1OCCCCCSc1ccnc2cc(C(F)(F)F)ccc12`, for which, in experiment [14], the Potency entry was “inactive”. Further, the Potency in experiment [2] was 6.62 µM (active); in experiment [4] it was 18.7 µM (active); in experiment [5], 20.9 µM (active); in [6], 20.9 µM (active); in [8], 13.2 µM (active); in experiment [9], 4.69 µM (active). The Potency was 18.7 µM (active) in experiment [15]; 7.43 µM (active) in experiment [19]; 0.833 µM (active) in [10]; 0.743 µM (active) in experiment [11]; 20.9 µM (active) in experiment [13].

With `NS(=O)(=O)c1ccc(NC2=CC(=O)c3ccccc3C2=O)cc1`, the Potency was 2.96 µM (active) in experiment [1]; 18.7 µM (active) in [2]; 0.59 µM (active) in experiment [4]; 2.64 µM (active) in experiment [5]; 2.64 µM (active) in experiment [6]; 18.7 µM (active) in experiment [9]. Further, the Potency is 11.8 µM (active) in [12], 0.833 µM (active) in [11] and 1.32 µM (active) in [13]. Also, the Potency entry in [3] was “inactive”.

For `Clc1ccc(C(c2ccc(Cl)cc2)n2cc[n+](CC(OCc3ccc(Cl)cc3Cl)c3ccc(Cl)cc3Cl)c2)cc1` (centres undefined), the Potency in [1] was 20.9 µM (active); in experiment [2], 8.33 µM (active); in experiment [3], 16.6 µM (active); in [4] it was 16.6 µM (active); in experiment [5] it was 11.8 µM (active); in experiment [6], 11.8 µM (active). In addition, the Potency in experiment [7] was 9.35 µM (active); in experiment [8] it was 8.33 µM (active); in experiment [18] it was 10.5 µM (active); in experiment [9] it was 16.6 µM (active); in experiment [15] it was 8.33 µM (active); in experiment [12], 8.33 µM (active). The Potency in experiment [19] is 20.9 µM (active); in [10], 11.8 µM (active); in experiment [11], 7.43 µM (active); in experiment [13], 7.43 µM (active).

For the origin of these results see PubChem BioAssay (NCATS).
